GLS inhibitor = glutaminase GLS (human) inhibition; O94925; GLS enzymatic activity, qHTS titration; Potency, µM (highest dose often 45.5 µM), for inactives: top-dose activity change, negative = inhibition, actives largely listed as inhibitors; 410,000 compounds, 0.21% hits; AID 624170; also: potency is read from the fitted curve at half-maximal effect
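hKGA in 45 mM KH2PO4 pH 8.2, 0.02% Tween-20 with pin-transferred compounds; 1 mM L-glutamine (stock) plus glutamate oxidase/HRP/Amplex Red coupling added. Fluorescence read initially and after 30 min at RT.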
rTrxR1 inhibitor = rat TrxR1 inhibition; O89049; Potency, µM (doses to about 114 µM), for the others: top-dose activity change, negative = inhibition, usual class: inhibitors; 390,000 compounds, 1% hits; AID 588453; recombinant rTrxR1, NADPH fluorescence consumption, selenite substrate; also: potency is read from the fitted curve at half-maximal effect; nearly all actives have a fitted effect of over 65% in size
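Rat TrxR1 (90 nM in the dispensed reagent) was pre-reduced with 400 uM NADPH for 5 min at room temperature, then incubated with compound for 15 min. After 400 uM selenite was added, NADPH fluorescence (Ex 340/Em 450 nm) was followed for 8 min.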
mIDH1 inhibitor = blocks human mutant IDH1 R132H enzyme; 390,000 compounds, 0.093% hits; Potency, µM (doses to about 76.6 µM), inactives show at the highest dose activity change, negative = inhibition, usual class: inhibitors; IDH1-R132H enzyme, NADPH consumption, diaphorase/resazurin fluorescence; O75874; also: potency is read from the fitted curve at half-maximal effect; nearly all actives have a fitted effect of over 65% in size
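IDH1-R132H (0.5 ug/mL dispensed) in pH 7.5 Tris buffer was preincubated 30 min with compound, then given a substrate mix of 0.016 mM NADPH and 2 mM alpha-KG for 80 min at room temperature; remaining NADPH was read by diaphorase/resazurin fluorescence.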
LDHA inh = blocks human lactate dehydrogenase A | P00338 | purified LDHA, NADH/diaphorase-resazurin fluorescence; stronger effect = lower value | activity change, % (values are at about 110 or 230 µM) | 480,000 compounds, 0.15% hits | AID 1347041; in the data active = activity change below about -30%; inconclusive = mostly about -25% to -30%;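 also: plate controls were DMSO wells for no effect and wells without enzyme for full effect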
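Remaining NADH was detected by diaphorase (0.133 mg/mL) converting 37 µM resazurin to fluorescent resorufin, read at 0 and 20 minutes. The preceding 5-minute room-temperature reaction used 2 nM LDHA, 0.2 mM sodium pyruvate and 0.06 mM NADH at pH 7.4.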
PKM2 activator = PKM2 (human) enzyme activation; P14618; purified PKM2, Kinase-Glo ATP luminescence, activation; response scale: 0% is enzyme alone, no compound; Potency, µM (titrated, usually from 57.5 µM), for the others: at the top dose activation, most hits filed as activators; 260,000 compounds, 0.34% hits; also: potency is read from the fitted curve at half-maximal effect; nearly all actives have a fitted effect of over 55% in size
Target sequence (P14618 whole entry, looked up): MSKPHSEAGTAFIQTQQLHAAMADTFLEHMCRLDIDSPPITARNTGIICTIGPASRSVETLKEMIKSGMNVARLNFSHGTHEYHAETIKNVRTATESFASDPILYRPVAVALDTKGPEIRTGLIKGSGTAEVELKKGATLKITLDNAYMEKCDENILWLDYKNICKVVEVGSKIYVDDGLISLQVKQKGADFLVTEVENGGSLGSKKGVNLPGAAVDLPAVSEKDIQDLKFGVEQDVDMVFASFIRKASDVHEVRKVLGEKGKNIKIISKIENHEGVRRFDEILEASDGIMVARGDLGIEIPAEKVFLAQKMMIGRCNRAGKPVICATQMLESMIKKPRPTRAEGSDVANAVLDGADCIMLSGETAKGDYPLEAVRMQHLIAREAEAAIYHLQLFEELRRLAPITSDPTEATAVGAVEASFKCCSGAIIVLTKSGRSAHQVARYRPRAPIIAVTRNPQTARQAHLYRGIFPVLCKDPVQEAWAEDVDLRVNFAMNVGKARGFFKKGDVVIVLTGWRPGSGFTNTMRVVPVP
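Purified hPK-M2 (>95% pure) converted ADP (0.1 mM final) to ATP with 0.5 mM PEP in 50 mM imidazole pH7.2, KCl, MgCl2, Tween 20, BSA; 1 h at room temperature. ATP detected by Kinase-Glo luminescence.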
TrxR1 substrate = is turned over as a substrate by rat TrxR1 | purified TrxR1 substrate turnover, NADPH consumption readout | Potency, µM (top dose mostly 114 µM), for inactives: at the top dose activity change, negative = substrate turnover | 390,000 compounds, 0.01% hits | AID 588456; also: potency is read from the fitted curve at half-maximal effect; nearly all actives have a fitted effect of over 50% in size
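Rat TrxR1, dispensed at 90 nM, was prereduced with 400 uM NADPH (final) for 5 min at ~22 deg C, then incubated with compound 15 min before 400 uM selenite. A first-read NADPH fluorescence drop versus no-compound background flagged substrates.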
* marks the source's active call; other numbers are inactive results; ? = inconclusive; . = not tested or not shown; ! = not active in a repeat; [ ] = remark or other dose. Sampled rows, rich in hits. Any-hit rate of the full collection: about 1.4%. Unless noted, calls follow the shape of the dose curve; as a rule, active = well fitted curve in the direction sought with a large enough effect; inconclusive = small, poorly fitted or top-dose-only effect, or another doubt; inactive = no such curve, though single readings can be large; an effect the other way counts as inactive or inconclusive. Unless noted, % is scaled to controls: 0 for no effect and ±100 for the full control effect.

SMILES | GLS inhibitor | rTrxR1 inhibitor | mIDH1 inhibitor | LDHA inh | PKM2 activator | TrxR1 substrate
Cc1ccc(S(=O)(=O)N(CC(=O)NCc2ccncc2)c2ccc(C)c(Cl)c2)cc1 | . | . | . | 12 | . | .
COc1ccc(N=Cc2nc(-c3ccccc3)oc2OC(C)=O)cc1 | ? | 13µM* | 8% | 1 | 0% | 7%
C=CCc1cccc(CNc2nc3ccccc3n2CCC)c1O | 9% | 4%[57.1 µM] | 9% | 8 | 28µM* | -2%
COc1ccc(OC(=O)c2ccc(OC)c(Br)c2)cc1 | . | . | . | -3 | . | .
O=C(Nc1ccc(OC(F)F)cc1)c1nc(S(=O)(=O)Cc2ccc(F)cc2)ncc1Cl | . | . | . | 0 | . | .
CSc1ccccc1NC(=S)Nc1ccc(S(N)(=O)=O)cc1 | 18% | -21%[57.1 µM] | 11% | -9 | 1% | 4%[57.1 µM]
NS(=O)(=O)c1ccc(NC(=S)Nc2cc(Cl)c(Cl)cc2Cl)cc1 | -5% | 35µM* | 7% | -6 | -16% | -3%
Cc1ccc(CN2CCC(N3CC(C)OC(C)C3)CC2)cc1 (stereo not given) | 14% | 8% | -2% | -32* | . | 2%
Cc1nc(-c2ccc(Cl)cc2)sc1C(=O)N1CCCC(C(=O)O)C1 (stereo not given) | . | . | . | 9 | . | .
Cc1cc(C)c2oc(-c3cc(NC(=O)c4cccnc4)cc(C)c3O)nc2c1 | . | . | . | -1 | . | .
O=C(NC1=C(NC2CCS(=O)(=O)C2)C(=O)c2ccccc2C1=O)c1ccccc1 (stereo not given) | 18% | 50µM* | 9% | 13 | 7% | 32µM*
Cc1ccc(CN(Cc2cccnc2)C(=O)CN2C(=O)COc3ccccc32)o1 | 10% | ? | 0% | -3 | 28µM* | 7%[11.4 µM]
COc1cc(NS(=O)(=O)c2cc3[nH]c(=O)c(=O)[nH]c3cc2C)cc(OC)c1OC | 16% | 8%[57.1 µM] | 23% | 17 | 7.1µM* | -8%[57.1 µM]
CC(=O)c1ccc(NC(=O)C(C)SC2CCCC2)cc1 (stereo not given) | . | . | . | 0 | . | .
COc1ccc(S(=O)(=O)N2CCC(n3cnc4ccccc43)CC2)cc1 | -6% | -16%[57.1 µM] | -9% | -8 | 16µM* | -8%[57.1 µM]
CCOC(=O)C1=C(C)OC(=Cc2ccccc2)C1=O | 13% | . | -3% | -15 | . | .
CNCc1cc2ccc(C)cc2[nH]c1=O | -1% | 25µM* | 6% | -1 | 2% | 8%
COC(=O)c1sc(NC(=O)c2ccc([N+](=O)[O-])o2)c(C#N)c1C | 3% | 14µM* | 3% | 0 | -16% | ?
CSc1nc(O)c(C(c2ccc(OC(C)C)cc2)c2c(O)nc(SC)[nH]c2=O)c(=O)[nH]1 | -9% | 11µM* | 0% | -2 | . | 3%[57.1 µM]
CCOc1cc2c(cc1NC(=O)c1ccc(SC)cc1OC)OC(C)C2 (stereo not given) | . | . | . | -3 | . | .
Cc1cc(Cl)ccc1OCC(=O)N(Cc1ccco1)c1c(N)n(Cc2ccccc2)c(=O)[nH]c1=O | 1% | 50µM* | -17% | -1 | . | -3%
CC(CC(=O)N1CCN(C(=O)c2ccccc2)CC1)c1ccccc1 (stereo not given) | 3% | 18% | 12% | -5 | . | 10%[57.1 µM]
O=C(CCc1c[nH]c2ccccc12)NCc1ccncc1 | 0% | 1% | 3% | -32*! | 1% | 1%
C=C(C)CN1CCN(c2nc3c(c(=O)[nH]c(=O)n3C)n2Cc2ccccc2Cl)CC1 | . | . | . | -2 | . | .
O=C(OCCF)N1CCN(/[N+]([O-])=N/Oc2ccc([N+](=O)[O-])cc2[N+](=O)[O-])CC1 | . | 7.1µM* | . | 9 | . | 5%
SMILES | GLS inhibitor | rTrxR1 inhibitor | mIDH1 inhibitor | LDHA inh | PKM2 activator | TrxR1 substrate
CCCCN(C)c1nc(-c2ccco2)c2c(c1C#N)CC(C)(C)OC2 | 1% | 3.5µM* | 7% | 8 | 24% | -4%
CC(C)c1ccc(C(C(=O)NC2CCCC2)N(C(=O)c2cnccn2)c2cccs2)cc1 (stereo not given) | . | . | . | 7 | . | .
C[n+]1c(/C=C/c2ccc3c(c2)OCO3)ccc2ccccc21 | 3% | 4% | 1% | -33* | -4% | -3%
COc1cc2cc(CN(Cc3nnnn3Cc3ccco3)C3CCCCC3)c(=O)[nH]c2cc1OC | ? | 11µM* | 6% | 0 | 17% | 24%
CC(C)(C)C(=O)Nc1cccc(NCC(=O)NC2(C#N)CCCC2)c1 | . | . | . | 7 | . | .
Cc1ccc(C)c(S(=O)(=O)NCCc2coc(-c3ccccc3)n2)c1 | . | . | . | 10 | . | .
CCOC(=O)/C(=C/c1ccc(OC(=O)c2ccccc2)cc1)C(C)=O | -8% | 14µM* | -14% | 1 | 18% | 0%
Cc1oc(-c2ccccc2)nc1CC(=O)Nc1cc(S(=O)(=O)N2CCCCC2)ccc1N(C)C | . | . | . | 1 | . | .
Cc1nc2sccn2c(=O)c1S(=O)(=O)Nc1cccc(Cl)c1C | 9% | 18%[57.1 µM] | -2% | -12 | 7.1µM* | 3%[57.1 µM]
COc1ccc(S(=O)(=O)c2c(C)c(NS(=O)(=O)c3ccccc3)cc(C)c2O)cc1 | 3.2µM*! | 28%[57.1 µM] | -8% | -7 | -8% | 3%[57.1 µM]
Cc1oc2c(C)c(O)ccc2c(=O)c1-c1nncn1-c1ccccc1 | 0% | 6% | 7% | 4 | 18µM* | 0%
COc1ccc(-c2ccc3c(c2)C2CC3CCN2)cc1 (stereo not given) | 16µM* | ? | -3% | -2 | . | 5%
Cc1ccccc1CN1CCNC(=O)C1CC(=O)O (stereo not given) | -3% | 71µM* | 6% | 1 | 8% | 5%
CCCC(=O)Nc1cc(-c2ccccc2OC)[nH]n1 | . | . | . | -1 | . | .
CC(C)C1=CC2=CC[C@@H]3[C@](C)(CCC[C@@]3(C)C(=O)O)[C@H]2CC1 | 14µM* | . | . | . | . | .
O=C(CN1CCN(S(=O)(=O)c2ccc(Cl)cc2)CC1)c1ccc(O)c(O)c1 | 51% | 25µM* | 0% | 10 | . | -9%
CC(Cc1ccco1)NC(=O)c1ccc(Cl)c(S(C)(=O)=O)c1 (stereo not given) | . | . | . | -37* | . | .
COC(=O)CCC/C=C1/SCC(NC(=O)c2ccccc2)C1O (stereo not given) | 4% | 50µM* | -2% | -1 | 0% | -19%
Cc1c(F)cccc1NS(=O)(=O)c1ccc(OCCNS(C)(=O)=O)cc1 | 2% | 2%[57.1 µM] | 0% | -8 | 6.3µM* | -2%[57.1 µM]

Assay outcomes as filed in PubChem BioAssay.
